In assay [1] the target is T1, Muscle, skeletal receptor tyrosine-protein kinase (Homo sapiens) (UniProt O15146).
T1 sequence (whole entry): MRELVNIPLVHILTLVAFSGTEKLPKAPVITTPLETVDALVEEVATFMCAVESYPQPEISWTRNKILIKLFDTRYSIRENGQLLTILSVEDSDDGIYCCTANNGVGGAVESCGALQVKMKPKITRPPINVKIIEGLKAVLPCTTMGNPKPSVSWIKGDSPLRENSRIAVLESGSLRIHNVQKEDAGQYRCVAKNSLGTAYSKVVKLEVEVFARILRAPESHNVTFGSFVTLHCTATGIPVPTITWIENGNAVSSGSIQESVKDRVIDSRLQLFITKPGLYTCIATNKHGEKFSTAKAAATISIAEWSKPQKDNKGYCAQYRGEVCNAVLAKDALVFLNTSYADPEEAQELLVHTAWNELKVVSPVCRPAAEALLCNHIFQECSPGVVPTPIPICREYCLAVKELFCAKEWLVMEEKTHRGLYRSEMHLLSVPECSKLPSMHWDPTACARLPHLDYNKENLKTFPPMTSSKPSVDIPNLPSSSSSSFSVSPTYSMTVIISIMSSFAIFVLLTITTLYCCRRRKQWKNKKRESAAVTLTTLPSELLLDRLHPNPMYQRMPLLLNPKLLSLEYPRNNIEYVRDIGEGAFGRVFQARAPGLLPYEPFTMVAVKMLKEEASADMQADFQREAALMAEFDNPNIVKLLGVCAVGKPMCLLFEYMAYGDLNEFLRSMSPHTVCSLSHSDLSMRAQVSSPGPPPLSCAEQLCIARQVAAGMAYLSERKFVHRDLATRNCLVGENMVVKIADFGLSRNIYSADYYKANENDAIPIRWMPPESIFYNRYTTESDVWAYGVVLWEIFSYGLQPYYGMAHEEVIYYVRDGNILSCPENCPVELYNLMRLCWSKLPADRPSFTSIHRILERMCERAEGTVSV
The following applies: at 1 µM.

Assay [2] addresses T1, Muscle, skeletal receptor tyrosine-protein kinase (Homo sapiens). As to conditions: at 10 µM.
Assay [3] concerns the target T2, Serine/threonine-protein kinase Nek11 (Homo sapiens) (UniProt Q8NG66).
T2 sequence (whole entry): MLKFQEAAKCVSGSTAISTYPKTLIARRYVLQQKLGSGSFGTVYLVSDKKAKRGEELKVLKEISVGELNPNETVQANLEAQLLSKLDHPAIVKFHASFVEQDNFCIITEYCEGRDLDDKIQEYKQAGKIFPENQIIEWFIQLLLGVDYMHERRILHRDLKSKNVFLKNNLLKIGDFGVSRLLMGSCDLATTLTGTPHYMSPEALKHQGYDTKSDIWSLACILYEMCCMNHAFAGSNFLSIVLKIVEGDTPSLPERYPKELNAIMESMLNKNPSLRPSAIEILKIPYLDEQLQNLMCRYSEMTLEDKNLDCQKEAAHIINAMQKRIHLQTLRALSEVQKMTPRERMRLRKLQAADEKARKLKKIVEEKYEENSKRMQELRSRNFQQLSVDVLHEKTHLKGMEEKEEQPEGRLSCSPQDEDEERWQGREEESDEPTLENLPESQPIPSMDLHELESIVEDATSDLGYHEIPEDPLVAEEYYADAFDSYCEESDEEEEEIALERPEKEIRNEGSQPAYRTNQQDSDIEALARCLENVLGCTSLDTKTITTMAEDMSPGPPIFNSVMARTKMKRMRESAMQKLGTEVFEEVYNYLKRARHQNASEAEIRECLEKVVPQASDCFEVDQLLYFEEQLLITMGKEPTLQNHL
The following applies: at 1 µM.

Assay [4] has as its target T2, Serine/threonine-protein kinase Nek11 (Homo sapiens). The following applies: at 10 µM.
The target of assay [5] is T3, Serine/threonine-protein kinase Nek2 (Homo sapiens) (UniProt P51955).
T3 sequence (whole entry): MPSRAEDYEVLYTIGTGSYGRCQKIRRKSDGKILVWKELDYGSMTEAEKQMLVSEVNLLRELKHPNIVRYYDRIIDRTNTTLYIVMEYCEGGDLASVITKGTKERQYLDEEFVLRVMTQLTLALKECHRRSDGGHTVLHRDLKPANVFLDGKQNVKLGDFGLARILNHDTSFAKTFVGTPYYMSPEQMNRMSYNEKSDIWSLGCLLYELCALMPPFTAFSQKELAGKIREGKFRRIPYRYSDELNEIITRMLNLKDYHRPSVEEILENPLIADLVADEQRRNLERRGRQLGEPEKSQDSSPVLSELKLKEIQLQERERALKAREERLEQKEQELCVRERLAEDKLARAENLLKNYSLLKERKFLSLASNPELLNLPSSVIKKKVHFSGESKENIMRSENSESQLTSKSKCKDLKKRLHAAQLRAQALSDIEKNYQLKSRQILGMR
As to conditions: at 1 µM.

The target in assay [6] is T3, Serine/threonine-protein kinase Nek2 (Homo sapiens). The following applies: at 10 µM.
The target of assay [7] is T4, Serine/threonine-protein kinase Nek3 (Homo sapiens) (UniProt P51956).
T4 sequence (whole entry): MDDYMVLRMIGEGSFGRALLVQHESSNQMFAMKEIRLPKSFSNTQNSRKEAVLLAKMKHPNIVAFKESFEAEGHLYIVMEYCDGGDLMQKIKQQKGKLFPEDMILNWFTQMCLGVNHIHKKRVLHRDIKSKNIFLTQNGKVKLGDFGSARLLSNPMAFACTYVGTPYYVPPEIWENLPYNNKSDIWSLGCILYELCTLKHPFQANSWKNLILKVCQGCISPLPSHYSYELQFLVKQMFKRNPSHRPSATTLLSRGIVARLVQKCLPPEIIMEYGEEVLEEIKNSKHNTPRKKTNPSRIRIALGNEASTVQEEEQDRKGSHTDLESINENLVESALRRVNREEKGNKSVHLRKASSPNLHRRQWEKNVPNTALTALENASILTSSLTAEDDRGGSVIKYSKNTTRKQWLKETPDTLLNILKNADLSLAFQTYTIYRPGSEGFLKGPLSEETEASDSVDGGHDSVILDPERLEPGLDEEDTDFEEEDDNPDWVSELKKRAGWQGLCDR
As to conditions: at 1 µM.

Assay [8] has as its target T4, Serine/threonine-protein kinase Nek3 (Homo sapiens). As to conditions: at 10 µM.
Assay [9] concerns the target Serine/threonine-protein kinase tousled-like 2 (Homo sapiens) (UniProt Q86UE8). As to conditions: at 1 µM.
Assay [10] has the same target. As to conditions: at 10 µM.
Assay [11] deals with T5, Testis-specific serine/threonine-protein kinase 1 (Homo sapiens) (UniProt Q9BXA7).
T5 sequence (whole entry): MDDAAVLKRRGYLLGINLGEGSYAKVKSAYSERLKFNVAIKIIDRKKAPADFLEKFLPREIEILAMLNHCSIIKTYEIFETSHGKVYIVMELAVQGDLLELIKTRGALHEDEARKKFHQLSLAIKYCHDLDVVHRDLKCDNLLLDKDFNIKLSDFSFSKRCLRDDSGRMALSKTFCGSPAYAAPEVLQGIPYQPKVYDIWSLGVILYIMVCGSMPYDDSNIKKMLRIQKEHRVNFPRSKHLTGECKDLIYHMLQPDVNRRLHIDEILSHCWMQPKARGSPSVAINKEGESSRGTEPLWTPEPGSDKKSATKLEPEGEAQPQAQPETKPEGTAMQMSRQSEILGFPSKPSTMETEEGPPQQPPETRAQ
The following applies: at 1 µM.

Assay [12] deals with T5, Testis-specific serine/threonine-protein kinase 1 (Homo sapiens). As to conditions: at 10 µM.
In assay [13] the target is T6, Testis-specific serine/threonine-protein kinase 2 (Homo sapiens) (UniProt Q96PF2).
T6 sequence (whole entry): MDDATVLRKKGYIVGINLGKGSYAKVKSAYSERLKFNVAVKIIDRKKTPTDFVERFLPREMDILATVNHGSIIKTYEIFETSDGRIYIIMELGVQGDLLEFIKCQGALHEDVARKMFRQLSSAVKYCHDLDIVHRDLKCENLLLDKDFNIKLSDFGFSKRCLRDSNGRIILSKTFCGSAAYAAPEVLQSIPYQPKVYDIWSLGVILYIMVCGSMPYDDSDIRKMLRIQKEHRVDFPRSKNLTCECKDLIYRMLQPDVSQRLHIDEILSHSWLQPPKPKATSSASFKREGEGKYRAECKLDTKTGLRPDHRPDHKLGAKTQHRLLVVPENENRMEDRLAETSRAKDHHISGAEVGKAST
As to conditions: at 10 µM.

Assay [14] deals with T7, Tyrosine-protein kinase Tec (Homo sapiens) (UniProt P42680).
T7 sequence (whole entry): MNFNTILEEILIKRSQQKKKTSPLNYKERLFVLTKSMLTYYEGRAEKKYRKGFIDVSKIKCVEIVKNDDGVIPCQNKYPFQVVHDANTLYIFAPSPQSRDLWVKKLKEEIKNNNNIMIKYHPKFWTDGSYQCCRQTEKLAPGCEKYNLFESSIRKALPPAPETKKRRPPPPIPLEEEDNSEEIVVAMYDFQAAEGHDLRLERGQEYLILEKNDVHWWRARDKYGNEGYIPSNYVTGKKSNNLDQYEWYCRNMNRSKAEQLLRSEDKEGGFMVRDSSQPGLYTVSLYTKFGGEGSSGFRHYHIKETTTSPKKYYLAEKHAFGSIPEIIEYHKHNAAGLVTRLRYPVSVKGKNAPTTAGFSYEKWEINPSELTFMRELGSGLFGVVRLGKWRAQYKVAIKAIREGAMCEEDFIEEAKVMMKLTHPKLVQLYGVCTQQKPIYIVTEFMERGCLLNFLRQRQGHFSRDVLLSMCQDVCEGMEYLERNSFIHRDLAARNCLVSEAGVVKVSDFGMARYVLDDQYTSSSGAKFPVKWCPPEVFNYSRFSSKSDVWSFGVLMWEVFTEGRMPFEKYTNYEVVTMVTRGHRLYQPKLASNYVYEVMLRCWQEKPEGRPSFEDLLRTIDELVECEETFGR
As to conditions: at 1 µM.

Assay [15] addresses T7, Tyrosine-protein kinase Tec (Homo sapiens). As to conditions: at 10 µM.
Assay [16] has as its target Angiopoietin-1 receptor (Homo sapiens) (UniProt Q02763). As to conditions: at 1 µM.
The target is the same in assay [17]. The following applies: at 10 µM.
Assay [18] deals with High affinity nerve growth factor receptor (Homo sapiens) (UniProt P04629). As to conditions: at 1 µM.
For assay [19] the target is unchanged. The following applies: at 10 µM.
Assay [20] has as its target BDNF/NT-3 growth factors receptor (Homo sapiens) (UniProt Q16620). As to conditions: at 1 µM.

Chain of Angiopoietin-1 receptor (Homo sapiens) (Q02763 whole entry): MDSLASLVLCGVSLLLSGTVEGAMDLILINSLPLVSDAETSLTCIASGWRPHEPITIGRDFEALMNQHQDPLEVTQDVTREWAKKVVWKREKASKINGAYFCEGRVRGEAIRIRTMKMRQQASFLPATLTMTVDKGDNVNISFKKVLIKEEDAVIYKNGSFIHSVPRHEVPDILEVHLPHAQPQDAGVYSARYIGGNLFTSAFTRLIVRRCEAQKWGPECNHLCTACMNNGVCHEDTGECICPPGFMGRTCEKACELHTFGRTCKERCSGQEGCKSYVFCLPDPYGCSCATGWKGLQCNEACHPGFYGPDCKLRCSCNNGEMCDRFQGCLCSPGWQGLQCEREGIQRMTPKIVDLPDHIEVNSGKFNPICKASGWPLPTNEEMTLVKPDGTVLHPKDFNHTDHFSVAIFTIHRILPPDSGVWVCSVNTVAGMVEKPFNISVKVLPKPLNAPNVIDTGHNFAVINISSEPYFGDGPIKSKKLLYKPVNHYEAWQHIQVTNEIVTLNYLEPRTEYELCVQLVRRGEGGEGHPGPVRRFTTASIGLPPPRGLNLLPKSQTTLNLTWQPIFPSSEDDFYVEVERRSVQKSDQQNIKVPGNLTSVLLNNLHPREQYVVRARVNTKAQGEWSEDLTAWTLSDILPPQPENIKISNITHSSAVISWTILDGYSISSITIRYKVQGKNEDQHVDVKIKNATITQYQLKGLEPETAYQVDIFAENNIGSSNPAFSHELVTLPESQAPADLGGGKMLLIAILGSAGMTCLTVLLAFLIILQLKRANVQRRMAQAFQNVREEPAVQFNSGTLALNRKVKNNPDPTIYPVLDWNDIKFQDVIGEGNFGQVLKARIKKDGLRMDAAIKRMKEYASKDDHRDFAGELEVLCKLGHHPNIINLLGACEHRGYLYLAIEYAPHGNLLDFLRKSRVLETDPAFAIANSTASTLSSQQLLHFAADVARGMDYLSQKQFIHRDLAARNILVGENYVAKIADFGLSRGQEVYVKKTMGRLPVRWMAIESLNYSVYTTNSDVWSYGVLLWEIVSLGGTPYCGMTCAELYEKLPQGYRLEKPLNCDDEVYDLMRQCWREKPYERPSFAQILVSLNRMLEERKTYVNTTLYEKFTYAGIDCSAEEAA
Chain of High affinity nerve growth factor receptor (Homo sapiens) (P04629 33-796 limits assumed): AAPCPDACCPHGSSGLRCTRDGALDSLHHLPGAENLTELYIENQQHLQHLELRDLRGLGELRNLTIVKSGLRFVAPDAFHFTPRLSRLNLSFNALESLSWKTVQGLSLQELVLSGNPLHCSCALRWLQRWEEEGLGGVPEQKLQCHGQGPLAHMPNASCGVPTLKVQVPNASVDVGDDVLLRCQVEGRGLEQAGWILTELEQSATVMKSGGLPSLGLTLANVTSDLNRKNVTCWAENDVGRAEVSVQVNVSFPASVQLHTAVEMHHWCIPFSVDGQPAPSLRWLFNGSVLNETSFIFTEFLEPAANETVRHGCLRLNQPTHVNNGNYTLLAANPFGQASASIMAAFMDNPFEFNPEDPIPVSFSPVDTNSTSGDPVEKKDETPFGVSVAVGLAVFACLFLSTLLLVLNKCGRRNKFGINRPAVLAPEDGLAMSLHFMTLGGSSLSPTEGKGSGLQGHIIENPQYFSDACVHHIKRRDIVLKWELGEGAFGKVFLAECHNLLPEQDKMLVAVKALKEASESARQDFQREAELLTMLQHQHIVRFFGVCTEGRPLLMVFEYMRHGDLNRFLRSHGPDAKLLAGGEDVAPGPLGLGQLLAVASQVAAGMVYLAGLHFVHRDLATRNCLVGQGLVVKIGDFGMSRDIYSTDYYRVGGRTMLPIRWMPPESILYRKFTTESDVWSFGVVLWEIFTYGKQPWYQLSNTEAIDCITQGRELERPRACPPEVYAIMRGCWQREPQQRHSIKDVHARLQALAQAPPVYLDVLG
Chain of Serine/threonine-protein kinase tousled-like 2 (Homo sapiens) (Q86UE8 whole entry, looked up): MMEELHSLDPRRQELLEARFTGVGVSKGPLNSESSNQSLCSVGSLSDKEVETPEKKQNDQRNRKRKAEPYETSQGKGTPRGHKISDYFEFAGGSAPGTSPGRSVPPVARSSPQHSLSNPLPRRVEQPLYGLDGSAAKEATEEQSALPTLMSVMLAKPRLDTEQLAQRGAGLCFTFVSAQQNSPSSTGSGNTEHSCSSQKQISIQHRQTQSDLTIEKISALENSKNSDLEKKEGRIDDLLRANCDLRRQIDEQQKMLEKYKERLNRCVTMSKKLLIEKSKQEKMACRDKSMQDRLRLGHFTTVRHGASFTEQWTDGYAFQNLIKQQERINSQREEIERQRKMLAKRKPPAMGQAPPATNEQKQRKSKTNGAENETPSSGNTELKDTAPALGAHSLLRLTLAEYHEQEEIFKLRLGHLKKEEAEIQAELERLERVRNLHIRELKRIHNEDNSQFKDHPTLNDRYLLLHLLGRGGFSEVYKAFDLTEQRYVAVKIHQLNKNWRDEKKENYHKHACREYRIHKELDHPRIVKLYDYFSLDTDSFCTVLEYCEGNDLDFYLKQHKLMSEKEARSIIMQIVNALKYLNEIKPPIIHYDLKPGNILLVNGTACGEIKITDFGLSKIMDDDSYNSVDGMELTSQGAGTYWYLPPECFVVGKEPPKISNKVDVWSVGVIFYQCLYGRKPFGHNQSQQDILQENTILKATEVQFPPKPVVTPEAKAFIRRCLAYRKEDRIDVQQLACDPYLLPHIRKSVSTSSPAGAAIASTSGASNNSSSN
Chain of BDNF/NT-3 growth factors receptor (Homo sapiens) (Q16620 32-822 limits assumed): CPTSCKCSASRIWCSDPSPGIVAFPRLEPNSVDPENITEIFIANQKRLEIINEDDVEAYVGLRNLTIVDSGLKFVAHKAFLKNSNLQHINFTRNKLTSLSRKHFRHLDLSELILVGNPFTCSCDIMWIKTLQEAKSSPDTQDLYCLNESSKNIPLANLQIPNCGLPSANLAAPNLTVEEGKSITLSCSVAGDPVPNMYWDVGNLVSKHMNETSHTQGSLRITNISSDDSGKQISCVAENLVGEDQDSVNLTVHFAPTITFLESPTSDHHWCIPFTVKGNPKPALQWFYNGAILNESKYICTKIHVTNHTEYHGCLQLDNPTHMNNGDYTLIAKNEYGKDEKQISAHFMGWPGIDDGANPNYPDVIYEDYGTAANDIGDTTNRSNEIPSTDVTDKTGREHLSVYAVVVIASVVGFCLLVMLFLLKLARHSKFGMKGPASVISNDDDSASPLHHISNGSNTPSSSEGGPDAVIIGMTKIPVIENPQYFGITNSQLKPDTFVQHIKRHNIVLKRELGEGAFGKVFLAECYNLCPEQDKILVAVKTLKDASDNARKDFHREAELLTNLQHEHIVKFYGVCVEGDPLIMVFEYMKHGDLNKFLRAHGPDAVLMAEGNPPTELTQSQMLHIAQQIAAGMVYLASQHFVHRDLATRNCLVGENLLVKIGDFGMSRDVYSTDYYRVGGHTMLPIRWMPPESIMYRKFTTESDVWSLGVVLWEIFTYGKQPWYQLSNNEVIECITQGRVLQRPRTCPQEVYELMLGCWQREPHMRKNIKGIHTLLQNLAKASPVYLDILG

`CNc1cc2c(Nc3cccc(Br)c3)ncnc2cn1`: the residual activity (as a rule, the signal under treatment as a percentage of the control signal) in [1] was 105%; in assay [2] it was 93%; in assay [3], 109%; in assay [4], 103%; in assay [5], 78%; in assay [6], 109%. Also, the residual activity in assay [7] amounted to 106%; in [8], 63%; in [9], 99%; in [10] it was 93%; in assay [11], 93%; in assay [12] it was 90%. In addition, the residual activity in assay [13] amounted to 103%; in assay [14], 96%; in assay [15], 52%; in assay [16], 90%; in [17] it was 89%; in assay [18], 69%. Further, the results for the residual activity in [19] and in assay [20] were 53% and 64%, respectively.
Turning to `O=c1cc(-c2cccc3c2Sc2ccccc2S3)oc(N2CCOCC2)c1`, the residual activity worked out at 106% in [1]; 96% in [2]; 93% in assay [3]; 64% in assay [4]; 96% in [5]; 92% in assay [6]. Besides, the residual activity in [7] was found to be 92%; in assay [8] it was 99%; in assay [9], 96%; in assay [10], 96%; in assay [11], 92%; in assay [12], 98%. The residual activity in [13] was determined as 90%; in assay [14], 94%; in assay [15], 75%; in assay [16], 101%; in [17], 61%; in assay [18], 114%. Moreover, the residual activity in assay [19] was found to be 95%; in [20], 75%.
In the case of `Oc1ccc(-c2nc(-c3ccc(F)cc3)c(-c3ccncc3)[nH]2)cc1`, the residual activity is 92% in assay [1]; 77% in assay [2]; 85% in assay [3]; 66% in [4]; 127% in [5]; 99% in assay [6]. Also, the residual activity in assay [7] worked out at 85%; in assay [8], 104%; in [9], 112%; in assay [10] it was 100%; in [11], 112%; in assay [12] it was 83%. The residual activity in assay [13] was 113%; in [14], 87%; in assay [15], 55%; in [16] it was 109%; in assay [17], 49%; in assay [18], 107%. The residual activity in [19] is 83%; in assay [20], 99%.
